These results are taken from ChEMBL document CHEMBL3988442, “University of Dundee, Small-Polar-MMV Screening Library” (2021).

Common to all, as to design: scale not given: direction of the effect not stated beside the values
The target of assay [1] is Protein translocase subunit SecA (Escherichia coli (strain K12)) (UniProt P10408). Kind of assay: Assay to Identify E. coli SecA ATPase Inhibitors. Format: functional. The conditions noted are these: 30 µM.
For assay [2], the target named is T1, Ubiquitin-activating enzyme e1, putative (Leishmania donovani (strain BPK282A1)) (UniProt E9BSI1).
T1 sequence (whole entry): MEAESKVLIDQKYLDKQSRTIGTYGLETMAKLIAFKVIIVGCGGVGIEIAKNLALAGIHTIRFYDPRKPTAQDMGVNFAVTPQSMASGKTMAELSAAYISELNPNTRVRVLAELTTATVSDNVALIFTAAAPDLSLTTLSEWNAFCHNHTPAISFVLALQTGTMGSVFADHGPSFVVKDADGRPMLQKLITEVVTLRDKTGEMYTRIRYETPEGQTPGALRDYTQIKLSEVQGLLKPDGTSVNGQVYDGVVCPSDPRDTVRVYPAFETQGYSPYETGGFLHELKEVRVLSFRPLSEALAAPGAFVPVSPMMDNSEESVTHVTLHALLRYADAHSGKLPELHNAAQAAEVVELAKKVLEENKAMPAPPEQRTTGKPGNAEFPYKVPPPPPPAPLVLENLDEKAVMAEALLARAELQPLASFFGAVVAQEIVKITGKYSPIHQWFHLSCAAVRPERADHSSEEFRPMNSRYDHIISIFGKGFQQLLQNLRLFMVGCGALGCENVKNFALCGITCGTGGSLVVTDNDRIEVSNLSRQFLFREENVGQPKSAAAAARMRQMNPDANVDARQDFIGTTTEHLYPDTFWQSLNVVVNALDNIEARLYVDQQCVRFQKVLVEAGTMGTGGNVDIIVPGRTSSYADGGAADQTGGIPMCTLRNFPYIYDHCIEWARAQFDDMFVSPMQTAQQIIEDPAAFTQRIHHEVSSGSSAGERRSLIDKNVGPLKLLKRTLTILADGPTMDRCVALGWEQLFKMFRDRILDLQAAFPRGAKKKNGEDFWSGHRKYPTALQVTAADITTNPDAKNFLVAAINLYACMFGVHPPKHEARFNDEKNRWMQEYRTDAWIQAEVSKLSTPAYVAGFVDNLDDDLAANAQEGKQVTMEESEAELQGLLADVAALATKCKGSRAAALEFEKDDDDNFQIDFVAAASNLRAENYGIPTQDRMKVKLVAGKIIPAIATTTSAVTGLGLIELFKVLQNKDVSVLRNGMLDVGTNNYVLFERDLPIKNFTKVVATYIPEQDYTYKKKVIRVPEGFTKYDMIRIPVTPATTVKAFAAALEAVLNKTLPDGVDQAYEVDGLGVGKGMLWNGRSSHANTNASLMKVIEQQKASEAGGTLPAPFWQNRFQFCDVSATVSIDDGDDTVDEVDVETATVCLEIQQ
Kind of assay: Leishmania donovani Ubiquitin Activating Enzyme (LdE1). Format: functional. Particulars: 30 µM.

The target in assay [3] is AMP-activated protein kinase, AMPK (Homo sapiens) (UniProt P54646+O43741+P54619+Q9UGJ0+Q9Y478+Q13131+Q9UGI9). The assay can be described thus: AMP-dependent Kinase enzyme assay. An in vitro enzyme assay that detects ADP turnover that is directly proportional to AMPK activity. This uses naive AMPK that is activated during the assay with MK-8722. Type of assay: functional. Particulars: 30 µM.

For assay [4], the target named is Sialic acid-binding Ig-like lectin 9 (Homo sapiens) (UniProt Q9Y336). Kind of assay: Hs-Siglec9 ALPHAscreen SOP 20170721. Particulars: 10 µM. On the technique in general: In Alpha technology, singlet oxygen from a donor bead excites a nearby acceptor bead.
Chain of Sialic acid-binding Ig-like lectin 9 (Homo sapiens) (Q9Y336 whole entry): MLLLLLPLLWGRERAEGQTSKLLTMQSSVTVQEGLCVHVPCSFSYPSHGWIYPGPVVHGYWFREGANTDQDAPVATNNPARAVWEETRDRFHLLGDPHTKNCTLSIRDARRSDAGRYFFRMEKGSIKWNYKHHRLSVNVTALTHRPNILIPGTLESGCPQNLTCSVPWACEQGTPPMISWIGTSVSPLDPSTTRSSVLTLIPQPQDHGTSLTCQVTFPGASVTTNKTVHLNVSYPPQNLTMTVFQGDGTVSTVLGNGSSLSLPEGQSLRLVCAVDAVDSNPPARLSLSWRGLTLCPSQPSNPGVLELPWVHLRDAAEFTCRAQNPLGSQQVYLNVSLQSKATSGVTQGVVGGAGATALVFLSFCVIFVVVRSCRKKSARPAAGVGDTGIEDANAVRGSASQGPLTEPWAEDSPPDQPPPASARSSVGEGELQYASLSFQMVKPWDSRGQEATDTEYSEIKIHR
The subject of another assay is Trypanosoma cruzi. The assay can be described thus: Trypanosoma cruzi phosphomannomutase and mannose-1-phosphate guanylyltransferase assay. Particulars: 10 µM. Type of assay: functional.
Assay [5] concerns the target T2, Arginase-2, mitochondrial (Homo sapiens) (UniProt P78540).
T2 sequence (whole entry): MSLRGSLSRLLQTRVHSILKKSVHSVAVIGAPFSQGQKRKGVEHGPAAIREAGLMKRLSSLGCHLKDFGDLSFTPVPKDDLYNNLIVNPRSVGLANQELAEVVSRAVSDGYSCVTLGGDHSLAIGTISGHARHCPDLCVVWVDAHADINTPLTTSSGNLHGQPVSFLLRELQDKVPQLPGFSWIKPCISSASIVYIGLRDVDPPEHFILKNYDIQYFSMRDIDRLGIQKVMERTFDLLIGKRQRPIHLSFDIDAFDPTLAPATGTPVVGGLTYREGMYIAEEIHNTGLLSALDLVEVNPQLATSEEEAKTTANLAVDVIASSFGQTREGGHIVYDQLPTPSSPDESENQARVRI
The assay can be described thus: in vitro enzyme assay to detect the production of urea directly proportional to the activity of Arginase II. Also: in the data most compounds retested in dose-response had high values. Type of assay: functional. The conditions noted are these: 33.3 µM.

The target in assay [6] is T3, Proteasome subunit beta (Trypanosoma cruzi) (UniProt O96673).
T3 sequence (whole entry): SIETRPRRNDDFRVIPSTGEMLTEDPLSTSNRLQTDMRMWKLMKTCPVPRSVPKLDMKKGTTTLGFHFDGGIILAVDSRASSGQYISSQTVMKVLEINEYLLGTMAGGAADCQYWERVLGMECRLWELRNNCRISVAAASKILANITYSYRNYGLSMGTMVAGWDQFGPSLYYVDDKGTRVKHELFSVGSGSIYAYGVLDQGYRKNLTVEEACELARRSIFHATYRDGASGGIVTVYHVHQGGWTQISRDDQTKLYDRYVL
The assay can be described thus: Trypanosoma cruzi proteasome chymotrypsin-like activity (TcProtChymo) assay. Also: in the data most compounds retested in dose-response had high values. Type of assay: functional. The conditions noted are these: 9.37 µM.

The species entered for a further assay is Homo sapiens. Kind of assay: To identify inhibition of the IFN signalling (Jak-Stat) pathway via expression of an eGFP reporter gene under the control of an IFN-stimulated response element (ISRE) containing MxA promoter. Type of assay: functional. The conditions noted are these: 30 µM. In general terms: In a reporter assay the amount or activity of a reporter protein is the signal.

The target of assay [7] is T4, Tyrosyl-tRNA synthetase, putative (Trypanosoma cruzi (strain CL Brener)) (UniProt Q4DSP6).
T4 sequence (whole entry): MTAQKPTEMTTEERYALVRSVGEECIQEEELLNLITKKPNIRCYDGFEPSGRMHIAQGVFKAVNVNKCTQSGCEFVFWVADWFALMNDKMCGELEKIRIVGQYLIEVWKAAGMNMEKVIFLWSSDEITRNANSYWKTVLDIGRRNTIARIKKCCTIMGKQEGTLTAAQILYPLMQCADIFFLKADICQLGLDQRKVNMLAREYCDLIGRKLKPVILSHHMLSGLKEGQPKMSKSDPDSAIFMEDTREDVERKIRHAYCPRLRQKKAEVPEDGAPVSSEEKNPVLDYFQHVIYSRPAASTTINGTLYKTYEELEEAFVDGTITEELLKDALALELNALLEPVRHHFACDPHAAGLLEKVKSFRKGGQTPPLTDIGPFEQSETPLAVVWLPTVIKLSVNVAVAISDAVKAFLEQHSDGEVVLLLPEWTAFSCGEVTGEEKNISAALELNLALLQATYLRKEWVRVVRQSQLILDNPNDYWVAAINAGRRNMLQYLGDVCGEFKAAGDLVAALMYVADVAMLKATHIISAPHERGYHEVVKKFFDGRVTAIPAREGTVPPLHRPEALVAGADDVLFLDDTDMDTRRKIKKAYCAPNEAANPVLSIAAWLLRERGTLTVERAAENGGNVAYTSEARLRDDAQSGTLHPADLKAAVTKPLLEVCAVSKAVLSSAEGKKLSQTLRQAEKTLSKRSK
The assay can be described thus: Trypanosoma cruzi tyrosyl tRNA synthetase (TcYRS) _High Tyrosine SOP. Also: in the data most compounds retested in dose-response had high values. Type of assay: functional. Particulars: 30 µM.

Assay [8] has as its target T4, Tyrosyl-tRNA synthetase, putative (Trypanosoma cruzi (strain CL Brener)). The assay can be described thus: Trypanosoma cruzi tyrosyl tRNA synthetase (TcYRS) SOP. Type of assay: functional. Particulars: 30 µM.
Assay [9] addresses Chromo domain-containing protein 1 (Saccharomyces cerevisiae (strain ATCC 204508 / S288c) (Baker's yeast)) (UniProt P32657). Kind of assay: ScCHD-1 Enzyme Inhibition Assay. Also: in the data most compounds retested in dose-response had high values. Type of assay: functional. Particulars: 30 µM.

For some assays here: Potency and affinity values are given separately.

Chain of Protein translocase subunit SecA (Escherichia coli (strain K12)) (P10408 whole entry): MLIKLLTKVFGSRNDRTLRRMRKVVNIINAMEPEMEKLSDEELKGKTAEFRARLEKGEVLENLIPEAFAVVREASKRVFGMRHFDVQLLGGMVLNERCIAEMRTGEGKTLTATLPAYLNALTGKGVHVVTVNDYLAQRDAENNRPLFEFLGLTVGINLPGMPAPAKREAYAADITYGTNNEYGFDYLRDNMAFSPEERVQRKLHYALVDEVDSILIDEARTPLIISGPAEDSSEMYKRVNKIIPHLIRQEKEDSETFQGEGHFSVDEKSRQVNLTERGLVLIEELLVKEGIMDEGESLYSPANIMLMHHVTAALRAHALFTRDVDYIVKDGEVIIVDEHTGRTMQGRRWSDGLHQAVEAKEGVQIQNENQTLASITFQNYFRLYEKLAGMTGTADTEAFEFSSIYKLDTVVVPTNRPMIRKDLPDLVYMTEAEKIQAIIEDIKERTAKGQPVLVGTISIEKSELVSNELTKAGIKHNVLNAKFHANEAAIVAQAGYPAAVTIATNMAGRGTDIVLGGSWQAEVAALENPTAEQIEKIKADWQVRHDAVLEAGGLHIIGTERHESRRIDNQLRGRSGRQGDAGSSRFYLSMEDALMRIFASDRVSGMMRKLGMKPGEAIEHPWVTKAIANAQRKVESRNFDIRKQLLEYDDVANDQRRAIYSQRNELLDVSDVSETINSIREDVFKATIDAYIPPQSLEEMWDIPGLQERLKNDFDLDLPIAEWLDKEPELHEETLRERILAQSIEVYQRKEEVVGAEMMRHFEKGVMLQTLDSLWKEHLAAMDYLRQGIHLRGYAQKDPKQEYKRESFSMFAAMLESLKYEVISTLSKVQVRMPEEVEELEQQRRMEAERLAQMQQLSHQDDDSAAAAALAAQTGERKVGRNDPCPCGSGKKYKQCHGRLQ
Chain of Chromo domain-containing protein 1 (Saccharomyces cerevisiae (strain ATCC 204508 / S288c) (Baker's yeast)) (P32657 whole entry, the tested form may be a part): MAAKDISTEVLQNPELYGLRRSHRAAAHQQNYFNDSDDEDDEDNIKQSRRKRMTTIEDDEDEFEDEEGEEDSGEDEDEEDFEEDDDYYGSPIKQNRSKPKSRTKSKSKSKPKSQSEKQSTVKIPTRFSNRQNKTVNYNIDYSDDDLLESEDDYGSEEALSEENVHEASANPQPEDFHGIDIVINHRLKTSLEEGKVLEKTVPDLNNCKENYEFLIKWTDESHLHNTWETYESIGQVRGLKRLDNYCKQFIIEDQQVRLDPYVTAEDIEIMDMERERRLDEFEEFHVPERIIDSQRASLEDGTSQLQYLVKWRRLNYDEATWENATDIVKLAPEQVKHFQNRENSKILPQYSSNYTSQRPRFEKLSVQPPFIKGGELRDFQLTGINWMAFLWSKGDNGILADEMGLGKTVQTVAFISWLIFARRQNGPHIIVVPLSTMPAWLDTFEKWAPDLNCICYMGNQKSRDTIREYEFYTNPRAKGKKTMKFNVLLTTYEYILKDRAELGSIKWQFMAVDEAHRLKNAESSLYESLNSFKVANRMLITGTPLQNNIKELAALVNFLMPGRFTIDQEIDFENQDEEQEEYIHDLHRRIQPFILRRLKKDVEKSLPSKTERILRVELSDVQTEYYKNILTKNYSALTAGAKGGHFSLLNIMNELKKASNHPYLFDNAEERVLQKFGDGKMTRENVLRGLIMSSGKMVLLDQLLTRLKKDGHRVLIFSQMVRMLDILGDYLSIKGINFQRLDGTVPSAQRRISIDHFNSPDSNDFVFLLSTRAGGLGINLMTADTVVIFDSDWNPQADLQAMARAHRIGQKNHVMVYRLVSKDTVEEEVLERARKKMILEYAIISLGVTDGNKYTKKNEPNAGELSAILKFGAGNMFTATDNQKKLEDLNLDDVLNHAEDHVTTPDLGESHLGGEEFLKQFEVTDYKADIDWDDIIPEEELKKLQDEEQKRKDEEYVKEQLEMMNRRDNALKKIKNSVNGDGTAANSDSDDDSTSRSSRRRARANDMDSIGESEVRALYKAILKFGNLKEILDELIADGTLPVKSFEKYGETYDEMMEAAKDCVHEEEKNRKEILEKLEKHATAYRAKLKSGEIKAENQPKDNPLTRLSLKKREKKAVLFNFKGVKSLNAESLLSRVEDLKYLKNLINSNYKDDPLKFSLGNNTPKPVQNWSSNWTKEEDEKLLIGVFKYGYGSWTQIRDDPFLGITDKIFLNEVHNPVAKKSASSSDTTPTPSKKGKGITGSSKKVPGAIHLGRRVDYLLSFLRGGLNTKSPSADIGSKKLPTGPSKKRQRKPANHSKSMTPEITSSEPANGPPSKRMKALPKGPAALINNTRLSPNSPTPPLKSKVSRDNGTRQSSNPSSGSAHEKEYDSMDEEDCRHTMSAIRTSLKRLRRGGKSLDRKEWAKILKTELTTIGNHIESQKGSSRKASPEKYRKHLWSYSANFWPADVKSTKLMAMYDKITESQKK

Consider `O=C(NCCOc1ccc(F)c(F)c1)NCc1ccncc1`, for which the Percent Effect in [1] is -1.97%; in [2], 5.41%; in assay [3], 0.439%; in assay [4], -1.88%; in the assay on Trypanosoma cruzi, -2.32%; in assay [5], -2.86%. For the same molecule, the Percent Effect in assay [6] was 11.2%; in the assay listed under Homo sapiens, 14.5%; in assay [7], -0.529%; in assay [8], 4.88%; in [9], -2.73%.
Consider `CC(=O)Nc1nc(C(=O)N2CCCC2Cn2cc(C)cn2)cs1` (stereo not given), for which the Percent Effect is -5.22% in assay [1]; 10.4% in assay [2]; 1.53% in assay [3]; 17.1% in [4]; -6.76% in the assay on Trypanosoma cruzi; 1.47% in assay [5]. Besides, the Percent Effect in assay [6] was 14.5%; in the assay listed under Homo sapiens it was 26.6%; in [7], 2.86%; in [8] it was 9.41%; in assay [9], -19.2%.
Consider `O=C(c1ccc(Cl)cc1)N1CCCn2nnc(Cn3cccn3)c2C1`, for which the Percent Effect is -2.51% in [1]; 16.2% in [2]; 3.45% in assay [3]; 15.3% in assay [4]; 4.2% in the assay with Trypanosoma cruzi; 8.19% in assay [5]. Moreover, the Percent Effect in assay [6] was 16.6%; in the assay filed under Homo sapiens it was 8.78%; in assay [7], 5.38%; in assay [8] it was 16.1%; in assay [9], -7.62%.
As to `O=C(COCC1CC1)N1CCCC(n2cncn2)C1` (stereo not given), the Percent Effect is 1.39% in assay [1]; 10.8% in assay [2]; -12% in assay [3]; -7.81% in assay [4]; -3.3% with Trypanosoma cruzi; -2.81% in [5]. Further, the Percent Effect in assay [6] is 13%; in the assay listed under Homo sapiens, 12.5%; in [7], 1.48%; in assay [8] it was 16.1%; in assay [9] it was -2.64%.
In the case of `COc1ccc(F)cc1C(C)NC(=O)Nc1nnc(C)s1` (stereo not given), the Percent Effect in assay [1] is -1.41%; in assay [2], 10.8%; in [3], -8.69%; in assay [4], 27.9%; in the assay with Trypanosoma cruzi it was 4.99%; in assay [5], 13.7%. Further, the Percent Effect in assay [6] was found to be 9.7%; in the assay filed under Homo sapiens, 17.2%; in [7], 5.38%; in [8] it was 16.1%; in assay [9] it was 3.4%.
As to `O=C(CN1CCCCC1Cn1cncn1)NCCC1=CCCCC1` (stereo not given), the Percent Effect in [1] is -9.27%; in [2], 7.59%; in [3], -1.31%; in assay [4] it was 4.8%; with Trypanosoma cruzi, -2.55%; in assay [5], -0.76%. Moreover, the Percent Effect in assay [6] was -4.5%; in the assay listed under Homo sapiens it was 30.9%; in [7], 2.46%; in assay [8], -3.8%; in [9] it was -6.11%.
In the case of `O=C(c1ccc(N2CCCC2)nn1)N1CCCC(n2cccn2)C1` (stereo not given), the Percent Effect is -6.6% in assay [1]; 10.5% in assay [2]; -3% in assay [3]; -5.01% in assay [4]; -6.44% in the assay on Trypanosoma cruzi; 5.4% in [5]. Besides, the Percent Effect in assay [6] was 5.33%; in the assay filed under Homo sapiens it was -4.4%; in [7] it was 4.43%; in assay [8] it was 3.7%; in [9], 1.12%.
In the case of `COc1ccc(CN(Cc2cccnc2)CC2CCCO2)c(OC)c1` (stereo not given), the Percent Effect is -1.69% in [1]; -2.67% in assay [2]; 11.4% in assay [3]; 2.14% in [4]; 6.69% in the assay on Trypanosoma cruzi; -1.63% in [5]. Also, the Percent Effect in assay [6] was 7.67%; in the assay filed under Homo sapiens, 3.47%; in assay [7] it was 2.13%; in [8], 6.41%; in assay [9] it was -2.64%.
As to `COc1ccc(Br)c(C(=O)NCCNc2ccc(C(F)(F)F)cn2)c1`, the Percent Effect in assay [1] was 0.559%; in assay [2] it was 18.2%; in [3], 8.45%; in assay [4] it was -0.542%; with Trypanosoma cruzi, -1.08%; in assay [5], 0.21%. Also, the Percent Effect in [6] was 10.9%; in the assay filed under Homo sapiens, -7.76%; in [7] it was 11.4%; in assay [8], 25.9%; in [9], -25.7%.
Consider `Cc1cc(N2CCN(Cc3ccc(-c4cc[nH]n4)o3)CC2)cc(C)n1`, for which the Percent Effect in [1] is -5.81%; in assay [2], 13.3%; in assay [3] it was -25.4%; in assay [4], 33.9%; in the assay on Trypanosoma cruzi, 10.2%; in assay [5], 10.9%. The Percent Effect in assay [6] is 12.7%; in the assay listed under Homo sapiens, 9.15%; in [7], 3.83%; in assay [8], 13.6%; in assay [9], -5.59%.
